# Source: PubChem BioAssay (EPA / NIEHS)
# Inconclusive results are not listed. Calls of active or inactive are those of the source. Rule for the calls: active = hit-call score of the fitted dose curve at least 0.9, where 1 is the maximum; inconclusive = response in the unintended direction; inactive = score below 0.9.
# Target: Peroxisome proliferator-activated receptor gamma (Homo sapiens) (UniProt P37231)
# Assay: ATG_PPARg_TRANS: Attagene TRANS-FACTORIAL HepG2 Assay for human Peroxisome Proliferator-activated Receptor-gamma (PPARg) (AID 2283007)
# Experimental: ATG_TRANS is a cell-based, multiplexed-readout assay that uses HepG2, a human liver cell line, with measurements taken at 24 hours after chemical dosing in a 24-well plate.ATG_PPARg_TRANS is one of 30 assay component(s) measured or calculated from the ATG_TRANS assay. It is designed to make measurements of mRNA induction, a form of inducible reporter, as detected with fluorescence intensity signals by Reverse transcription polymerase chain reaction (RT-PCR) and Capillary electrophoresis technology.Data from the assay component ATG_PPARg_TRANS was analyzed into 1 assay endpoint. This assay endpoint, ATG_PPARg_TRANS, was analyzed in the positive analysis fitting direction relative to DMSO as the negative control and baseline of activity. Using a type of inducible reporter, measures of mRNA for gain-of-signal activity can be used to understand the reporter gene at the transcription factor-level as they relate to the gene PPARG. Furthermore, this assay endpoint can be referred to as a primary readout, because this assay has produced multiple assay endpoints where this one serves a reporter gene function. To generalize the intended target to other relatable targets, this assay endpoint is annotated to the nuclear receptor intended target family, where the subfamily is non-steroidal.
# Human liver HepG2 cells are transiently transfected with multiple reporter transcription units (MRTUs) in 6-well plates using FuGene 6 reagent (Roche; 3 ml FuGene/1 mg DNA). The MRTU constructs are regulated by a cis-regulating element (promoter). […] A major difference between the CIS and TRANS system is that in CIS activities of endogenous TFs are measured, whereas the TRANS assay evaluates changes in activities of exogenous, chimeric NR-Gal4 proteins. […] At the end of 24 hour incubation, total RNA was isolated using TriZol reagent (Invitrogen). The isolated RNA is then reverse-transcribed using oligo(dT) primer and Mo-MLV reverse transcriptase (Invitrogen) with DNAse I (Ambion) treatment for 30 min. The one-tenth of the produced cDNA was amplified by PCR using Taq DNA polymerase (Invitrogen) and two reporter sequence-specific primers. The PCR products were fluorescently labeled by primer extension with 6-arboxyfluorescein (6-FAM) 5'-labeled reporter sequence-specific primer (2 min at 95 C, 20 s at 68 C and 10 min at 72 C) and these products were digested with 5U of HpaI (New England Biolabs) for 2h at 37 C. The fragments were purified using Qiaquick PCR columns (Qiagen), analyzed on an ABI 3130xL genetic analyzer (Applied Biosystems) with peak positions identified by using a set of X-rhodamine (ROX)-labeled MapMarker1000 molecular weight standards (BioVentures). The raw capillary electrophoresis data was processed using Attagraph software (Attagene).
# Chain of Peroxisome proliferator-activated receptor gamma (Homo sapiens) (P37231 whole entry, looked up): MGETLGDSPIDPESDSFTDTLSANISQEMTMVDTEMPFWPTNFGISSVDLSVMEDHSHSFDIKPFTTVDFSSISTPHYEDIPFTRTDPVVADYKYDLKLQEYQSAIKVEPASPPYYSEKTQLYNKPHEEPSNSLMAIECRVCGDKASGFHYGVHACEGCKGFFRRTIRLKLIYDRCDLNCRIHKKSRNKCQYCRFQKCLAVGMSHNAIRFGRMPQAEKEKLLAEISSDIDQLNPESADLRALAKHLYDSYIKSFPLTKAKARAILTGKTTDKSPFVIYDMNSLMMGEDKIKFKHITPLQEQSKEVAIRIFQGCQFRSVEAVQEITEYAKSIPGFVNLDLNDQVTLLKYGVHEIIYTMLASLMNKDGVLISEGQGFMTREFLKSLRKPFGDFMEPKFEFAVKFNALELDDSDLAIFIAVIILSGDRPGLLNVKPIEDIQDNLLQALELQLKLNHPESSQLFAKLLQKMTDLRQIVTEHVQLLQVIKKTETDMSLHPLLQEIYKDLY
SMILES,outcome,AC50
O=C1C=CC(=O)N1c1ccccc1,inactive,–
O=C(O)C(F)(F)C(F)(F)C(F)(F)OC(F)(C(F)(F)F)C(F)(F)F,–,101 µM (active)
CCc1cc(Cc2cc(CC)c(N)c(CC)c2)cc(CC)c1N,–,0.886 µM (active)
CCN=c1cc2oc3cc(NCC)c(C)cc3c(-c3ccccc3C(=O)OCC)c-2cc1C,inactive,–
O=C=Nc1cccc2c(N=C=O)cccc12,inactive,–
CCC(Cc1c(I)cc(I)c(N)c1I)C(=O)O (stereo not given),–,29.5 µM (active)
CC(C)Nc1ccc(NC(C)C)c2c1C(=O)c1ccccc1C2=O,inactive,–
O=C1C=CC(=O)N1c1ccc(Cc2ccc(N3C(=O)C=CC3=O)cc2)cc1,inactive,–
O=C(O)CCC(F)(F)C(F)(F)C(F)(F)F,inactive,–
CCOC(=O)CC(=O)C(F)(F)C(F)(F)F,inactive,–
OCC(O)CC(F)(F)C(F)(F)C(F)(F)C(F)(F)C(F)(F)C(F)(F)C(F)(F)C(F)(F)F (stereo not given),inactive,–
O=C(O)C(F)(F)C(F)(F)C(F)(F)C(=O)O,–,84.1 µM (active)
C=C(C)C(=O)OCC(F)(F)C(F)(F)C(F)(F)C(F)F,inactive,–
CCOCN(C(=O)CS(=O)(=O)O)c1c(C)cccc1CC,inactive,–
NC(=O)C(F)(F)C(F)(F)C(F)(F)C(F)(F)C(F)(F)C(F)(F)C(F)(F)F,inactive,–
CCCCCCCC/C=C\CCCCCCCC(=O)OCC(O)CO (stereo not given),–,27.3 µM (active)
OCC(F)(F)C(F)(F)C(F)(F)C(F)(F)C(F)(F)C(F)(F)C(F)(F)C(F)(F)CO,inactive,–
CCOC(C=C(C)CCC=C(C)C)OCC,–,15.3 µM (active)
CCOCOCC,inactive,–
O=C1OC(=O)c2ccc3c4c(ccc1c24)C(=O)OC3=O,inactive,–

SMILES,outcome,AC50
NS(=O)(=O)C(F)(F)C(F)(F)C(F)(F)C(F)(F)C(F)(F)C(F)(F)F,–,50.5 µM (active)
O=c1[nH]cccc1O,inactive,–
O=S(=O)(O)CCC(F)(F)C(F)(F)C(F)(F)C(F)(F)C(F)(F)C(F)(F)C(F)(F)C(F)(F)F,inactive,–
c1ccc(C[P+](c2ccccc2)(c2ccccc2)c2ccccc2)cc1,inactive,–
OCC(O)CC(F)(F)C(F)(F)C(F)(F)C(F)(F)F (stereo not given),inactive,–
CCC(=O)OC(C)c1ccccc1 (stereo not given),inactive,–
O=C(c1ccccc1)c1ccc(O)cc1O,–,42.5 µM (active)
CNS(=O)(=O)C(F)(F)C(F)(F)C(F)(F)C(F)(F)C(F)(F)C(F)(F)C(F)(F)C(F)(F)F,inactive,–
Brc1nc2ccccc2s1,–,23.5 µM (active)
O=C(c1ccccc1)c1ccc(Cl)cc1,–,51.6 µM (active)
CCN(CCO)S(=O)(=O)C(F)(F)C(F)(F)C(F)(F)C(F)(F)C(F)(F)C(F)(F)C(F)(F)C(F)(F)F,inactive,–
CC(C)(C)C(=O)C1C(=O)c2ccccc2C1=O,–,28 µM (active)
CN1CN(C)CN(C)C1,inactive,–
FC(F)(F)C(F)(F)C(F)(F)CC1CO1 (stereo not given),inactive,–
Brc1ccccn1,inactive,–
Cc1cccc(C)n1,inactive,–
CC(C)OC=O,inactive,–
CCCCCCCC/C=C\CCCCCCCC(=O)N(C)CC(=O)O,–,5.36 µM (active)
CCN(CC)c1ccc2c(c1)Oc1cc(N(CC)CC)ccc1C21OC(=O)c2ccccc21,–,17.6 µM (active)
CCCCCCCCCCCC(=O)Cl,–,72.9 µM (active)
